# Bioassay records: PubChem BioAssay, National Center for Advancing Translational Sciences (NCATS)
# ELG1 repair inh = ELG1-dependent DNA repair inhibition; HEK293T ELG1-luciferase reporter, luminescence, 16 h; DNA damage induced by 5-fluorouridine; Potency, µM (top dose mostly 46.1 µM), for inactives: at the top dose activity change, negative = inhibition, hits mostly inhibitors; hit rate 2.3% among 330,000; AID 504467; also: % is scaled to controls: 0 for no effect and ±100 for the full control effect; nearly all actives have a fitted effect of over 55% in size
#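 Quantitative HTS, concentration-response format. 2,000 cells/well co-treated with 5-fluorouridine and compound, 16 hr in 5% CO2 at 37 °C; ONE-Glo luminescence read after 30 min.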
# SW480 rerep = DNA re-replication induction in SW480 cells; SW480 DNA re-replication, Hoechst DNA content imaging, 48 h; Potency, µM (titrated, usually from 46.1 µM), for the others: at the top dose re-replication activation, actives largely listed as activators; hit rate 1.8% among 340,000; also: % of control where 0% means no effect; nearly all actives have a fitted effect of over 55% in size
#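 Treated cells incubate 48 hr (37 C, 5% CO2), are stained 40 min with Hoechst, and nuclear fluorescence is enumerated; a rise in nuclei with high DNA signal marks re-replication.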
# KB-V1 cytotox = KB-V1 MDR subline cytotoxicity. KB-V1 MDR cells viability, CellTiter-Glo, 72 h. Potency, µM (titrated, usually from 46.1 µM), usual class: cytotoxic. hit rate 3.4% among 400,000. AID 1347076; also: % is scaled to controls: 0 for no effect and ±100 for the full control effect; nearly all actives have a fitted effect of over 60% in size
#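 Readout: CellTiter-Glo luminescence, 10 min after addition. Cells: KB-V1 MDR subline, 72 h at 37 degrees C with compound. Analysis: corrected, normalized data fitted to concentration-effect curves.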
# KB-3-1 cytotox = kills parental KB-3-1 adenocarcinoma cells | KB-3-1 viability, CellTiter-Glo ATP luminescence, 72 h | Potency, µM (titrated, usually from 46.1 µM), actives largely listed as cytotoxic | hit rate 1.4% among 400,000; also: % is scaled to controls: 0 for no effect and ±100 for the full control effect; nearly all actives have a fitted effect of over 60% in size
#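 Parental KB-3-1 adenocarcinoma cells in phenol-red-free DMEM with 10% FBS were pin-treated with compounds at several concentrations, incubated 72 h at 37 °C, and viability read by CellTiter-Glo luminescence; concentration-effect curves were fitted after normalization.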
# MCF10A rerep = DNA re-replication induction in MCF 10a cells; MCF 10A DNA re-replication, Hoechst nuclear intensity, 48 h; Potency, µM (titrated, usually from 46.1 µM), for inactives: at the highest dose activity, positive = re-replication, hits mostly activators; hit rate 2.9% among 350,000; also: % of control where 0% means no effect; nearly all actives have a fitted effect of over 50% in size
# * hit, by the source's call; i = inactive; u = inconclusive; x = no result given. Only some compounds are listed: those with a hit (about 8.2% of all), similar ones and a draw of the others. Calls follow the shape of the dose curve; as a rule, active = well fitted curve in the direction sought with a large enough effect; inconclusive = small, poorly fitted or top-dose-only effect, or another doubt; inactive = no such curve, though single readings can be large; an effect the other way counts as inactive or inconclusive. Potency is read from the fitted curve at half-maximal effect.
SMILES,ELG1 repair inh,SW480 rerep,KB-V1 cytotox,KB-3-1 cytotox,MCF10A rerep
COc1ccc(NC(=O)c2sc(=O)n(Cc3ccc(F)c(Cl)c3)c2C)cc1OC,x,x,u,4.6µM*,x
Clc1ccc(CN(Cc2ccccc2)C(c2cccs2)c2nnnn2C2CCCC2)cc1 (stereo not drawn),x,u,u,i,u
OC(COc1ccc(CNCCc2ccccc2F)cc1)CN1CCCCC1 (stereo not drawn),2%,u,i,i,18µM*
Cc1ccc(Cl)cc1-n1c(SCC(=O)NCCC2=CCCCC2)nc2n[nH]c(C)c2c1=N,3%,15%,i,i,u
Cc1nc(N)[nH]c(=O)c1CCCNc1ccc([N+](=O)[O-])cc1,x,26%,i,i,7%
O=c1[nH]c2cc3c(cc2cc1CN(Cc1cccs1)Cc1nnnn1Cc1ccco1)OCCO3,u,u,i,i,u
N#C/C(=C/c1ccc2c(c1)OCO2)C(=O)NCCc1c[nH]c2ccccc12,u,u,15µM*,i,u
O=C(Cc1ccc2ccccc2c1)Nc1nnc(-c2ccncc2)s1,x,x,i,i,x
CC(=NNC(=S)N(Cc1ccccn1)Cc1ccccn1)c1cnccn1,x,u,13µM*,u,4.6µM*
COc1cc(S(=O)(=O)N(C)C)ccc1Br,8%,-3%,i,i,-8%
O=C1CC(=O)NC(SCC(=O)Nc2ccccc2[N+](=O)[O-])=N1,2%,-10%,i,i,-1%
CC1CC(C)CN(S(=O)(=O)c2ccc(C(=O)Nc3nnc(C4CC4)o3)cc2)C1 (stereo not drawn),6%,17%,5.2µM*,u,18%
CCOC(=O)CN1N=C(/C=C/c2ccc(C)cc2)CCC1=O,u,14%,5.8µM*,5.2µM*,13%
CCCCCCCCCCCCCCCCn1cc[n+](C)c1,7.3µM*,u,i,4.1µM*,21µM*
Cc1onc(-c2c(F)cccc2Cl)c1C(=O)N1CCCC1,4%,-1%,i,i,-3%
N=c1c(C(=O)NCC2CCCO2)cc2c(=O)n3ccccc3nc2n1Cc1ccc(Cl)cc1 (stereo not drawn),u,0.58µM*,i,u,u
Cc1ccccc1CN1CCc2c(OCC(=O)N3CCCc4ccccc43)cccc2C1=O,u,15%,u,21µM*,u
CC(C)C[C@@H](CN1CCCC1CN1C(=S)NC[C@@H]1Cc1ccccc1)N1C[C@H](Cc2ccc(O)cc2)N(CC2CCCCC2)C1=S (stereo partly drawn),x,x,u,i,x
Cc1c(O)ccc(/C=N/Nc2nc(-c3cccnc3)nc3ccccc23)c1O,5.2µM*,u,u,i,u
COC(=O)CCCC[C@@H]1O[C@H](CCc2ccccc2)Cc2[nH][nH]c(=O)c21,x,x,i,i,x
COCCNC(=O)C1(C)CCN(C(=O)Cc2ccc(OC)c(OC)c2)C1 (stereo not drawn),x,x,i,i,x
O=C(CSc1cc(Cl)ccc1Cl)NC1CCCc2ccccc21 (stereo not drawn),1%,u,i,i,u
N#C/C(=C(/O)c1ccc2c(c1)OCO2)c1nc2cc(C(F)(F)F)ccc2s1,-17%,u,u,15µM*,10%
Cc1nc2c(nc1C)C(=O)c1ccccc1C2=O,x,13µM*,9.2µM*,16µM*,5.8µM*
COC(=O)c1[nH]c2ccc(F)cc2c1NS(=O)(=O)c1ccc(F)c(C)c1,12%,-107%,16µM*,u,u
COc1ccc(C)cc1S(=O)(=O)N(CC(=O)Nc1ccc2c(c1)OCCO2)Cc1ccccc1,18µM*,2%,i,i,-6%
O=C(CCSc1ccccc1)Nc1nc2c(s1)CCCC2,u,1%,26µM*,i,u
